Source: PubChem BioAssay
FLuc inh-1 = Photinus pyralis luciferase inhibition. P08659. purified P. pyralis luciferase, luminescence, biochemical. Potency, µM (top dose mostly 115 µM), hits mostly inhibitors. 76,000 tested, 2.5% active. AID 1347043; also: potency is read from the fitted curve at half-maximal effect; % is scaled to controls: 0 for no effect and ±100 for the full control effect; nearly all actives have a fitted effect of over 65% in size
Target sequence (P08659 whole entry, looked up): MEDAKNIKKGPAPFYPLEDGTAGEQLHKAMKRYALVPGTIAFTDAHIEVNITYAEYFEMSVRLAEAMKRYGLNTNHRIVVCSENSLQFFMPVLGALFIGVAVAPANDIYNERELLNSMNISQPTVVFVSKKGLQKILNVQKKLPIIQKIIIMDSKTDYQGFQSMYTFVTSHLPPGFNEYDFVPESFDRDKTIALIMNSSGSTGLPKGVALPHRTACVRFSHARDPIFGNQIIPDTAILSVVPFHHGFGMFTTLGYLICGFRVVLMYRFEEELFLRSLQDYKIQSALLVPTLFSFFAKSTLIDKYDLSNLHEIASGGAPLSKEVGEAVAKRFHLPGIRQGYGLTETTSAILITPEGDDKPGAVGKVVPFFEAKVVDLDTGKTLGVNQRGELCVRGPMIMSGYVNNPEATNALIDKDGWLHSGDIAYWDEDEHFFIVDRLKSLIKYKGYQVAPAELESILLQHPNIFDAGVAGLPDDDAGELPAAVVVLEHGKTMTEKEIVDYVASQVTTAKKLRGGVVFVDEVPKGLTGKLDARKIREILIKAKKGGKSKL
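Cell-free enzyme assay, 10nM P. pyralis luciferase, luciferin and ATP each at 10uM. Inhibition profiled over a 6-point titration, read as luminescence.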
IP6K1 inhibitor = blocks human inositol hexakisphosphate kinase 1 | Q92551 | IP6K1 kinase, ADP-Glo luminescence, 2 h; active compounds read low | activity change, % (series mostly up to about 58 µM) | 140,000 tested, 0.81% active; in the data active = activity change below about -25%; also: % is scaled to controls: 0 for no effect and ±100 for the full control effect
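ADP-Glo luminescence measures ADP made by human IP6K1 during a 2 h RT reaction with ATP/IP6 (mix at 1.3 mM/130 uM); top library doses 57.5 and 19.1 uM final.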
SNCA expr inh = SNCA gene expression inhibition. Potency, µM (series often up to 57.2 µM), for inactives: at the top dose activity change, negative = inhibition, usual class: inhibitors. HEK-293 SNCA-luciferase knock-in, luminescence, 24 h. 140,000 tested, 0.17% active;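 also: potency is read from the fitted curve at half-maximal effect; plate controls were DMSO cells for no effect and cell-free wells for full effect; nearly all actives have a fitted effect of over 45% in size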
3T3 cytotox = NIH 3T3 cell cytotoxicity | NIH 3T3 viability, CellTiter-Glo ATP luminescence, 48-72 h | Potency, µM (series often up to 96.7 µM), for the others: at the highest dose activity change, negative = cytotoxicity, hits mostly inhibitors | 94,000 tested, 4.3% active | AID 1345082; also: potency is read from the fitted curve at half-maximal effect; % is scaled to controls: 0 for no effect and ±100 for the full control effect; nearly all actives have a fitted effect of over 55% in size
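First NIH 3T3 cells are plated at 400 cells/well; next compound is pinned in; then plates incubate 48 or 72 hr at 37 °C; finally CellTiter-Glo is added and luminescence read after 10 min.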
HEK cytotox = HEK 293 cell cytotoxicity | HEK 293 viability, ATP luminescence (CellTiter-Glo), 48-72 h | Potency, µM (top dose mostly 115 µM), inactives show at the top dose activity change, negative = cytotoxicity, hits mostly inhibitors | 94,000 tested, 6.6% active | AID 1345083; also: potency is read from the fitted curve at half-maximal effect; % is scaled to controls: 0 for no effect and ±100 for the full control effect; nearly all actives have a fitted effect of over 60% in size
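HEK 293 cells seeded at 250 cells/well were exposed to compound for 48 or 72 hr at 37 degree Celsius. Viability taken as ATP content by CellTiter-Glo luminescence.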
HEK293 viab = cell viability loss counter-screen; HEK-293-SNCA-luc viability, GF-AFC fluorescence, 24 h; Potency, µM (titrated, usually from 57.1 µM), inactives show at the highest dose activity change, negative = cytotoxicity, most hits filed as cytotoxic; 150,000 tested, 0.12% active; AID 1671193;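 also: potency is read from the fitted curve at half-maximal effect; 0% = DMSO-treated cells and -100% = medium-only wells without cells; nearly all actives have a fitted effect of over 30% in size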
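HEK-293-SNCA-luc cells (1500/well) plated 24 h, then exposed 24 h to a dilution series; GF-AFC added 30 min at 37C, fluorescence 405/540 nm; normalised to medium-only and DMSO wells, Hill fit.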
FLuc SDR -ATP = firefly luciferase binding stabilization, ATP absent | Purified FLuc-C-HiBiT, Nano-Glo HiBiT luminescence, no ATP | 1,300 tested, 7.8% active | shares compounds with FLuc inh-1 | Potency, µM (top dose mostly 32.7 µM), for inactives: at the top dose activation (signal gain), hits mostly activators; also: potency is read from the fitted curve at half-maximal effect; nearly all actives have a fitted effect of over 55% in size
FLuc SDR ATP = firefly luciferase binding stabilization, ATP added; shares compounds with FLuc inh-1; purified FLuc-C-HiBiT + ATP, HiBiT complementation luminescence; Potency, µM (highest dose often 32.7 µM), without a hit: at the highest dose activation (gain of signal), actives largely listed as activators; 1,300 tested, 8.7% active;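 also: signal reports ligand binding via conformational change of the enzyme rather than luciferase catalysis; potency is read from the fitted curve at half-maximal effect; % of control where 0% means no effect; nearly all actives have a fitted effect of over 55% in size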
FLuc inh-2 = blocks firefly luciferase enzymatic activity; shares compounds with FLuc inh-1; purified FLuc-C-HiBiT enzyme, luciferin luminescence; Potency, µM (top dose mostly 32.7 µM), for inactives: top-dose activity change, negative = inhibition, hits mostly inhibitors; 1,300 tested, 42% active; also: potency is read from the fitted curve at half-maximal effect; % is scaled to controls: 0 for no effect and ±100 for the full control effect; nearly all actives have a fitted effect of over 70% in size
IP6K1 inh cnf = human IP6K1 inhibition, confirmatory | shares compounds with IP6K1 inhibitor | recombinant IP6K1 kinase, ADP-Glo luminescence, 2 h | Potency, µM (doses to about 49 µM), for inactives: at the top dose activity change, negative = inhibition, most hits filed as inhibitors | 1,200 tested, 13% active; also: potency is read from the fitted curve at half-maximal effect; % is scaled to controls: 0 for no effect and ±100 for the full control effect; nearly all actives have a fitted effect of over 65% in size
* marks the source's active call; other numbers are inactive results; i = inactive; ? = inconclusive; · = no result given; [ ] = dose if it differs, or a comment. Sampled rows, rich in hits. Any-hit rate of the full collection: about 7.3%. Unless noted, calls follow the shape of the dose curve; as a rule, active = well fitted curve in the direction sought with a large enough effect; inconclusive = small, poorly fitted or top-dose-only effect, or another doubt; inactive = no such curve, though single readings can be large; an effect the other way counts as inactive or inconclusive.

SMILES	FLuc inh-1	IP6K1 inhibitor	SNCA expr inh	3T3 cytotox	HEK cytotox	HEK293 viab	IP6K1 inh cnf	others
CN1CCN(C(=O)Cc2c[nH]c3ncc(-c4ccc5c(c4)OCO5)cc23)CC1	22.4µM*	-26.6*	-18.7%[87.6 µM]	?	?	11.6%[87.6 µM]	?
COc1cc2c(cc1OCC1CC1)NC(=O)C21CCN(C(=O)c2cccnc2)CC1	i	-25.5*	9.5%[87.6 µM]	25.1µM*	-16.0%[172 µM]	7.5%[87.6 µM]	-4.4%
Cc1ccc([N+](=O)[O-])[c]2c1[O][Hg]2	·	-83.0*	?	·	·	?	1.03µM*
CCOC(=O)[C@H]1CN(C(=O)CCc2ccccc2)[C@]2(C)C(=O)N(CCOC)c3ccccc3[C@H]12	·	15.8	-10.1%[25.6 µM]	-18.2%[46.1 µM]	?	-2.7%[23.9 µM]	·
CC[C@H]1C[C@H]2[C@@H]3CCC4=CC(=O)CC[C@@H]4[C@H]3CC[C@]2(C)[C@H]1O	·	-11.7	12.8%[25.6 µM]	·	·	1.3%	·
COc1cc2c(cc1OCC1CC1)NC(=O)C21CCN(c2nc(C)cc(C)n2)CC1	i	-25.1*	?	?	?	-3.7%[87.6 µM]	1.5%
COc1ccc(N2CC3CCC(C2)N3CC(F)(F)F)cn1	·	-6.1	-8.9%	i	3.6%	-0.3%	·
Cc1cccc(CC(=O)N2CC(N(Cc3ccccc3)C3CCOCC3)C2)c1	i	-12.2	-19.5%	-11.3%	?	-4.3%	·
Cc1cccc(OCC(=O)N2CCN(Cc3cc(=O)n4nc(-c5ccccc5Cl)sc4n3)CC2)c1	·	-29.6*	10.4%	·	·	4.1%	3.2%
COc1ccccc1-c1cc([C@H]2CN3CC[C@H]2C[C@@H]3COC(=O)Nc2ccccc2)n(C)n1	i	-20.6	?	?	?	-5.4%	·
CCc1cnc(N2CCC3(CC2)C(=O)Nc2cc(OCc4ccccc4)c(OC)cc23)nc1	i	-17.1	-20.6%	?	?	-14.4%	·
CN(C(=O)C(c1ccccc1)c1ccccc1)[C@H](CN1CC[C@H](O)C1)c1ccccc1	·	-7.5	·	·	·	-12.4%	·
COc1ccc([C@H]2C[C@@H](O)[C@@H](O)[C@@H]2NCC(C)C)cc1	i	7.4	-7.6%[87.6 µM]	0.0%[230 µM]	-12.9%[230 µM]	9.5%[87.6 µM]	·
Cc1ccccc1Cn1cccc(C(=O)Nc2nc3ccccc3s2)c1=O	·	-14.3	34.0%	·	·	3.3%	·	FLuc SDR -ATP=?;FLuc SDR ATP=?;FLuc inh-2=0.881µM*
COc1ccc([C@@H]2CN(C(=O)Cc3nonc3C)[C@@H]3C4CCN(CC4)[C@@H]32)cc1	i	-37.9*	-1.5%	-6.6%	-2.6%	-0.9%	-15.1%
N[C@@H](Cc1ccc(Oc2cc(I)c(O)c(I)c2)c(I)c1)C(=O)O	·	-54.0*	15.2%[25.6 µM]	·	·	20.9%[23.9 µM]	?
O=C1Nc2ccccc2CC12CCCN(Cc1cccnc1)C2 (centres undefined)	·	-14.2	-17.9%	-27.9%	-32.4%	1.6%	·
CC[C@]1(O)CC[C@H]2[C@@H]3CCC4=CCCC[C@@H]4[C@H]3CC[C@@]21C	·	-28.4*	-3.3%[25.6 µM]	·	·	-20.5%[23.9 µM]	?
COc1cc2c(cc1Oc1ccccc1)NC(=O)C21CCN(c2nc(C)cnc2C)CC1	i	-32.4*	?	?	?	?	?
COc1cccc(S(=O)(=O)N2[C@H]3CC[C@@H]2c2cnc(C)nc2C3)c1	i	-0.9	-13.6%	-8.3%	i	2.8%	·
CN1C(=O)C2(CCN(Cc3cccnc3)C2)c2ccccc21 (centres undefined)	i	11.7	17.9%[87.6 µM]	-13.8%[138 µM]	-9.1%[172 µM]	-2.2%[87.6 µM]	·
Cc1nc(-c2ccc(F)cc2)cc([C@H]2CN3CC[C@H]2C[C@@H]3CNC(=O)NCc2ccccc2)n1	i	3.8	-4.6%	?	?	1.0%	·
O=C1c2ccccc2C(=O)C1C(=O)C(c1ccccc1)c1ccccc1	·	-28.3*	-42.7%[25.6 µM]	·	·	-9.8%[23.9 µM]	?
COc1ccc2c(c[n+](C)c3c4cc5c(cc4ccc23)OCO5)c1OC	·	·	?	·	·	?	?
c1ccc2c(c1)OCC(C1=NCCN1)O2 (centres undefined)	·	-43.5*	-26.9%	·	·	?	-8.2%
O=C1OC(c2ccc(O)c(S(=O)(=O)O)c2)(c2ccc(O)c(S(=O)(=O)O)c2)c2c(Br)c(Br)c(Br)c(Br)c21	·	-65.4*	-37.5%[25.6 µM]	·	·	2.2%[23.9 µM]	20.6µM*
COc1cc2c(cc1Oc1ccccc1)NC(=O)C21CCN(c2ncc(C(C)C)cn2)CC1	i	-10.7	-15.7%	?	?	2.5%	·
